Data as given in PubChem BioAssay.
Unmarked numbers belong to inactive results.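 Rule for the calls: active = viability at or below 10% of carrier control in both of two separate runs; inconclusive = viability at or below 10% in only one of the two runs; inactive = the rest.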

Experiment: SK-BR-3 cell growth inhibitors, pilot screen, 24 h, human (AID 572);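 note: compound exposure lasted between 18 and 24 h rather than exactly 24 h; 100% = carrier-treated control wells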
Details: SK-BR-3 viability, CellTiter-Glo luminescence, at 10 µM, active compounds read low

SMILES | viability [%]
CC(C)(C)Cc1nc(-c2ccccn2)no1 | 95.5
CC1CCc2cc(F)cc3c(O)c(C(=O)NCC4CCCO4)c(=O)n1c23 (stereo not given) | 93.5
Cn1cnnc1SCC(=O)Nc1sc2c(c1C#N)CCCCC2 | 86
CCCCCOC(=O)C1=C(C)N(C)C(=O)NC1c1cc(Br)c(O)c(OC)c1 (stereo not given) | 114
COC(=O)c1cnc2c(C(F)(F)F)cccc2c1OC | 104
O=C(COc1ccccc1)NCCSCc1ccco1 | 109
CCOC(=O)C(NC(=O)c1ccc(OC)cc1)(N1CCOCC1)C(F)(F)F (stereo not given) | 112
Cc1ccc(S(=O)(=O)N2CCC(C(=O)N[C@@H](Cc3ccccc3)C(=O)O)CC2)cc1 | 104
COC(=O)c1cc(OC)c(OCc2cc(C(=O)OC)oc2C)c(OC)c1 | 95
O=C(Nc1cccc(O)c1)c1ccccc1 | 93
Cn1c(=O)c2c(nc(SCCCC#N)n2Cc2ccccc2F)n(C)c1=O | 79.5
Cc1cc(=O)oc2ccc(OCC(=O)N3CCC(C)CC3)cc12 | 87
CC(C(=O)N1CCCCC1)n1ncn2cccc2c1=O (stereo not given) | 93.5
O=C(Nc1ccccc1C(=O)NCC1CCCO1)c1ccco1 (stereo not given) | 110
Cc1cc(C)n(CC2CC(=O)N(c3ccc(Cl)c(Cl)c3)C2=O)n1 (stereo not given) | 112
CC(=O)c1cn(CC(=O)NCc2ccc3c(c2)OCO3)c2ccccc12 | 102
Cc1ccc(S(=O)(=O)n2nc(OC(=O)c3ccco3)cc2N)cc1 | 92.5
O=C(Cc1cccs1)Nc1ccccc1C(=O)O | 109
CC1CCN(S(=O)(=O)c2ccc3[nH]cc(C(=O)NCCN4CCOCC4)c(=O)c3c2)CC1 | 108
CC(C)(C)NC(=O)NC(=O)COc1ccccc1C#N | 104

SMILES | viability [%]
COc1ccccc1NC(=O)C1=C(C)Nc2ncnn2C1c1ccc(C)o1 (stereo not given) | 87.5
COc1cccc(NC(=O)CSc2nnc(-c3cc(-c4ccccn4)nc4ccccc34)o2)c1 | 94.5
O=C(Nc1ccc2c(c1)nc1n2CCSC1)c1ccccc1 | 97
O=C(O)c1cc(/C=N\O)ccc1OCc1ccccc1 | 114
CC(=O)Nc1cccc(OCC(O)Cn2cnc3ccccc32)c1 (stereo not given) | 128
Cc1cc(/C=N/n2cnnc2)c(C)n1-c1ccc(Cl)cc1Cl | 99.5
CC1CN(C(=O)CSc2nnc(-c3ccncc3)n2-c2ccccc2)CC(C)O1 (stereo not given) | 101
CCn1cc(S(=O)(=O)CC(=O)Nc2ccc(OC)cc2)c2ccccc21 | 104
O=C(c1ccco1)N1CCN(S(=O)(=O)c2ccc(C3CCCCC3)cc2)CC1 | 96
CC(C(=O)N1CCOCC1)N1c2cccc3cccc(c23)S1(=O)=O (stereo not given) | 101
CCOc1ccc(C2/C(=C(/O)c3ccc(OC)cc3)C(=O)C(=O)N2c2cc(C)on2)cc1OC (stereo not given) | 85
COC(=O)c1cccc(S(=O)(=O)N2CCN(c3nc4ccccc4s3)CC2)c1 | 83
CSC1=C(C#N)C(c2ccc(Cl)cc2)C2=C(CC(C)(C)CC2=O)N1 (stereo not given) | 102
CCOc1ccccc1NC(=O)CN(c1ccc(C)cc1)S(=O)(=O)c1c(C)noc1C | 133
Cc1ccc(C2N(c3ccc(Cl)c(Cl)c3)C(=O)C3CCCN32)o1 (stereo not given) | 99
Cc1ccc2[nH]cc(C(=O)CN3CCC4(CC3)OCCO4)c2c1 | 106
O=S1(=O)CC(N2CCCCC2)C(N2CCCCC2)C1 (stereo not given) | 104
C=CCn1c(N)c(C(=O)NCCC2=CCCCC2)sc1=S | 85.5
COc1cc(OC)cc(-n2nnnc2SCC(=O)N2CCCC2)c1 | 87
Cc1cc2oc(=O)cc(CN3CCN(Cc4ccc5c(c4)OCO5)CC3)c2cc1C | 96.5
